Screening data: PubChem, several laboratories
TWEAK-Fn14 inh – inhibitors of TWEAK-Fn14 interaction signaling; inhibition, % at 10 µM; TWEAK-stimulated Fn14 reporter cells, luciferase luminescence, 8 h; 360,000 tested, 2% active; in the data active = inhibition above about 50%
EBV LMP1 NFkB – inhibitors of Epstein-Barr LMP1-induced NF-kappaB reporter | LMP1-induced NF-kappaB luciferase reporter cells, luminescence | inhibition, % at 12.5 µM | 350,000 tested, 0.69% active | AID 504558; in the data active = inhibition above about 41%; inconclusive = no clear call, values can overlap the other calls;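 note: 0% = neutral control wells and 100% = reference inhibitor control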
LGR2 inh – blocks bursicon-induced cAMP signaling via Drosophila LGR2; HEK293 LGR2, CRE-luciferase, bursicon-stimulated, 4 h; 380,000 tested, 0.35% active; inhibition, % at 9.99 µM;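 active = drop in luminescence signal, shown as inhibition above about 50% in the replicate tests, limit read from the data, passing the limit was not always enough; inconclusive = probably only some replicates passing the limit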;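 note: agonist challenge used bursicon conditioned medium at about half maximal strength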
EWS-Fli inh – EWS/Fli transcriptional activity inhibition; A673 NR0B1-luciferase reporter, viability-normalised; 350,000 tested, 0.67% active; inhibition, % at 12.6 µM;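 active = mean inhibition of at least 50% after viability correction, with every replicate also passing that limit; inconclusive = mean reaches 50% but only one of two replicates passes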;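 note: firefly luciferase signal divided by Alamar Blue viability fluorescence both relative to DMSO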
TROY signal inh – blocks TROY-dependent signaling in reporter cells; inhibition, % at 10 µM; 360,000 tested, 0.98% active; Q293 LMP1-TROYcd NF-kB luciferase reporter, 4 h; AID 1347056;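 active = compounds whose plate-normalised and pattern-corrected inhibition of the luciferase reporter signal at the single screening dose is 50% or more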
Starred values were filed as active, the others as inactive; ? = inconclusive; / = not tested or not shown. The list is not random: actives were taken first. Their share in the collection is about 2.5%.

SMILES	TWEAK-Fn14 inh	EBV LMP1 NFkB	LGR2 inh	EWS-Fli inh	TROY signal inh
COc1ccc(C(=O)/C=C/Nc2cccc(O)c2)cc1	52*	-35	/	/	-50
O=C(c1ccc(CSc2nc3ccncc3[nH]2)cc1)N1CCN(c2cccc(Cl)c2)CC1	61*	9	65*	18	54*
C[C@@H]1CN([C@H](C)CO)C(=O)c2cc(C#CC3CC3)cnc2O[C@@H]1CN(C)C(=O)CC1CC1	/	/	0	-17	/
C[C@H]1CCCCO[C@H](CN(C)C)[C@@H](C)CN([C@@H](C)CO)C(=O)c2cc(N(C)C)ccc2O1	/	/	-9	-1	/
CC(=O)c1c(C)[nH]c(C(=O)Nc2ccc(Cl)c(S(=O)(=O)N(C)C)c2)c1C	-40	-18	-69	-108	-43
CCC(=O)Nc1c(S(=O)(=O)c2ccccc2)c2nc3ccccc3nc2n1C(C)c1ccccc1 (stereo not given)	50*	2	1	5	73*
CC(C)c1cn([C@H]2C[C@@H]3O[C@@H](CO)CC[C@@H]3O[C@@H]2CCc2ccc(C#CC3(O)CCCC3)cc2)nn1	/	/	/	-5	/
CC1C(=O)C(C)C(c2cc(Br)ccc2O)NC1c1cc(Br)ccc1O (stereo not given)	9	5	4	24	63*
O=C(Nc1cccc2ccccc12)NC1CCCCC1	-11	6	-6	-1	-3
N#CC(=C=[N-])c1nc2ccccc2nc1-[n+]1cccc(NC(=O)c2ccccc2)c1	75*	1	17	-12	-13
CCN1/C(=C/c2ccc3ccccc3[n+]2CCCS(=O)(=O)[O-])C=Cc2cc(C)ccc21	-8	13	1	-4	19
O=C(N[C@@H]1CC[C@H](CC(=O)N2CCCCC2)O[C@@H]1CO)c1ccc2c(c1)OCO2	/	/	3	2	/
Fc1ccc(-c2nc3n(n2)Cc2ccccc2-3)cc1	58*	-17	/	/	30
COc1ccc(C(=S)N2CCN(c3cccc(Cl)c3)CC2)c(OC)c1	0	-5	16	56*	17
COc1ccc(S(=O)(=O)NC[C@@H]2CC[C@H]3[C@H](CN3Cc3cc(F)ccc3F)O2)cc1	/	/	/	29	/
COc1cc(OC)nc(Nc2nc(C(N)Cc3ccc(C(F)(F)F)cc3)cs2)n1 (stereo not given)	-28	/	31*	40	-5
COC(=O)C1=C(C)N(CCCC(=O)O)C(=O)NC1c1cccc(Cl)c1Cl (stereo not given)	8	51*	-36	-2	-9
Cc1[nH]c(=O)[nH]c(=O)c1NC(=O)CSc1ncccc1-c1nc2ccccc2[nH]1	44	15	-19	-60	54*
Cc1ccc(S(=O)(=O)Nc2ccc3c(c2)CC(=O)N([C@H](C)CO)C[C@@H](C)[C@H](CN(C)C(=O)NC2CCCCC2)O3)cc1	/	/	-20	-3	/
COc1cc(C2CC(c3cccs3)=NN2C(=O)CCl)ccc1OC(F)F (stereo not given)	-7	0	-69	61*	-47
CO[C@@H]1CN(C)C(=O)c2cc(NC(=O)C3CC3)ccc2OC[C@@H](C)N(Cc2cccc(F)c2)C[C@H]1C	/	/	10	3	/
COc1cc(/C=C/c2nc3ccccc3s2)cc(OC)c1O	2	7	-38	-2	27
O=C(CSc1ncnc2c1oc1ccccc12)Nc1ccccc1C(F)(F)F	91*	0	2	-9	82*
C[C@H](CO)N1C[C@H](C)[C@H](CN(C)C(=O)Nc2ccc(C(F)(F)F)cc2)OCCCC[C@H](C)Oc2ccc(NC(=O)NC3CCCCC3)cc2C1=O	/	/	55*	10	/
Cc1onc(-c2ccccc2)c1NC(=O)OC(C)c1cccnc1 (stereo not given)	87*	-2	-2	6	-12
SMILES	TWEAK-Fn14 inh	EBV LMP1 NFkB	LGR2 inh	EWS-Fli inh	TROY signal inh
C[C@@H]1CCCCO[C@@H](CN(C)C(=O)Nc2ccccc2)[C@H](C)CN([C@@H](C)CO)C(=O)c2cc(NC(=O)Nc3ccc(F)cc3)ccc2O1	/	/	-12	3	/
C[C@@H]1CCCCO[C@H](CN(C)C)[C@@H](C)CN([C@H](C)CO)C(=O)c2cc(NC(=O)Nc3ccc4c(c3)OCO4)ccc2O1	/	/	-11	-14	/
COCCNC(=O)C[C@@H]1CC[C@@H]2[C@H](COC[C@@H](O)CN2C(=O)c2cc(Cl)cc(Cl)c2)O1	/	/	-17	10	/
Cc1nnc(NC(=O)c2sc3nc(-c4cccs4)cc(C(F)(F)F)c3c2N)s1	74*	-1	-2	/	60*
O=C(Nc1ccccc1F)N1[C@@H](CO)[C@@H]2c3ccccc3NC[C@@H]21	/	/	4	-21	/
O=C(Oc1ccc2c(-c3ccccc3)cc(=O)oc2c1)C1CCCCC1	11	4	/	/	-20
C[C@@H](C(=O)Nc1ccc2c(c1)OCCO2)n1c(=O)[nH]c2ccccc2c1=O	94*	43*	16	/	84*
Cc1ccc(-n2nc(C(=O)NN)c(C)c(C#N)c2=O)cc1Cl	71*	-2	3	36	46
COC(=O)Cn1ncc2c(C)n(Cc3ccccc3)c(C)c2c1=O	-10	68*	-9	1	-43
CC(C)(C)c1ccc(Cn2c(=N)n(CC(O)c3ccco3)c3ccccc32)cc1 (stereo not given)	69*	-87	/	/	54*
Cc1cccc(C)c1-n1c(C)cc(/C=N\Nc2ccc([N+](=O)[O-])cn2)c1C	80*	1	/	/	/
O=c1oc2ccccc2c2oc3cc(O)c(O)cc3c12	-33	8	-23	0	-23
CCC(=O)N1CC(=O)N2[C@@H](CO)[C@@H](c3ccc(C#CCc4ccccc4)cc3)[C@@H]2C1	/	/	2	/	/
O=C(NC(NC(=S)Nc1c(Cl)cc(Cl)cc1Cl)C(Cl)(Cl)Cl)OCc1ccccc1 (stereo not given)	38	12	31	-2	37
O=C(C[C@@H]1C[C@@H]2c3cc(NC(=O)NC4CCCC4)ccc3O[C@@H]2[C@@H](CO)O1)NCc1ccc(Oc2ccccc2)cc1	/	/	-3	8	/
CS(=O)(=O)c1nc(-c2ccc(F)cc2)cc(C(F)(F)F)n1	86*	-25	37	34	52*
CCCCNS(=O)(=O)c1ccc2nc(SCC(N)=O)[nH]c2c1	-7	3	-2	-7	3
CN(C)c1ccc(CNC(=O)C2(C)Cc3c(-c4ccc5c(c4)OCO5)ccnc3O2)cc1 (stereo not given)	6	/	4	59*	12
C[C@H]1CN([C@@H](C)CO)C(=O)c2cc(NS(=O)(=O)c3ccccc3)ccc2O[C@@H]1CN(C)C(=O)Nc1cccc2ccccc12	/	/	3	-3	/
CNC(=O)c1ccsc1NC(=O)c1ccc(S(=O)(=O)N2CCCc3ccccc32)cc1	76*	-1	10	7	48
O=C1c2ccccc2S(=O)(=O)c2cc(N3CCN(c4ccccc4)CC3)ccc21	/	/	-45	-20	/
O=C1c2ccccc2C(=O)C1c1ccnc2ccccc12	100*	13	/	/	42
CS(=O)(=O)c1ccc(S(=O)CC(=O)OCc2ccccc2)c([N+](=O)[O-])c1 (stereo not given)	90*	49*	/	64*	56*
C[C@@H]1CN([C@@H](C)CO)C(=O)Cc2cc(NC(=O)Nc3ccc(F)cc3)ccc2O[C@H]1CN(C)C(=O)Nc1ccc2c(c1)OCO2	/	/	0	5	/
CC(=O)NC(c1ccc(Cl)cc1)c1ccc2cccnc2c1O (stereo not given)	19	63*	/	44	26
